Measured values as given in PubChem BioAssay.
The source made the active and inactive calls.

Tests used:
[1] = tested on: Plasmodium falciparum Sir2 (PF13_0152, Sir2A); test: pfSir2 binders on small-molecule microarrays, primary screen, biochemical, small-molecule microarray, 635 nm fluorescence (AID 1098); conditions: small-molecule microarray binding, fluorescence 635 nm; higher = more signal;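 note: score merges spot fluorescence intensity with its signal-to-noise ratio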
[2] = small-molecule microarray binders of probe aDKK1, primary screen, biochemical, biotinylated probe, 635/667 nm fluorescence (AID 1099); conditions: higher = more signal;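 note: score merges 667nm spot fluorescence with signal to noise across triplicate slides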
[3] = small-molecule microarray binders of probe aCHRDL2, primary screen, biochemical, biotinylated probe, 635/667 nm fluorescence (AID 1100); conditions: higher = more signal
[4] = splicing luciferase reporter signal modulators, primary screen, spliceosome inhibition project, cell-based, HEK293, splice +/- reporter (AID 1101); conditions: luminescence, 24 h, higher = more signal, called active from +8 up or from −8 down;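 note: HEK293 cells carrying a splicing-competent luciferase reporter gene; test concentration not given here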
[5] = biological target: Fibroblast growth factor 10 (Homo sapiens) (UniProt O15520); test: FGF10 binders on small-molecule microarrays, primary screen, biochemical, small-molecule microarray, 635 nm fluorescence (AID 1102); conditions: FGF10 binding, fluorescence 635 nm, higher = more signal
[6] = tested on: glycogen synthase kinase-3 (GSK3A per assay name; protocol says GSK3B); test: GSK3 binders on small-molecule microarrays, primary screen, biochemical, small-molecule microarray, 635 nm fluorescence, GSK3A (AID 1103); conditions: small-molecule microarray binding, fluorescence 635 nm; higher = more signal; note: the record names both GSK3A and GSK3B
[7] = biological target: Epidermal growth factor receptor (Homo sapiens) (UniProt P00533); test: EGFR binders on small-molecule microarrays, primary screen, biochemical, small-molecule microarray, 635 nm fluorescence (AID 1104); conditions: EGFR binding, higher = more signal;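 note: score merges 667 nm emission intensity with spot signal to noise over triplicate slides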
[8] = biological target: Follistatin-related protein 3 (Homo sapiens) (UniProt O95633); test: FSTL3 binders on small-molecule microarrays, primary screen, biochemical, small-molecule microarray, 635 nm fluorescence (AID 1105); conditions: FSTL3 binding, higher = more signal;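 note: score merges emission near 667 nm and signal to noise per printed spot across three slides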
[9] = biological target: Dickkopf-related protein 1 (Homo sapiens) (UniProt O94907); test: DKK1 binders on small-molecule microarrays, primary screen, biochemical, small-molecule microarray, 635 nm fluorescence scan (AID 1106); conditions: DKK1 binding, higher = more signal;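 note: score merges emission near 667 nm with signal to noise over three replicate slides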
[10] = tested on: Inhibin beta A chain (activin A); test: INHBA (activin A) binders on microarrays, primary screen, biochemical, small-molecule microarray, 635 nm fluorescence scan (AID 1107); conditions: small-molecule microarray binding, higher = more signal;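 note: mouse activin A protein probed at 4.33 µg/mL on printed slides; score merges bound-protein fluorescence near 667 nm with spot signal-to-noise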
[11] = tested on: Human papillomavirus type 1a protein E7 (residues 44-93); test: HPV1a E7 fragment binders on microarrays, primary screen, biochemical, small-molecule microarray, residues 44-93, 635 nm fluorescence (AID 1108); conditions: small-molecule microarray binding, fluorescence 635 nm; higher = more signal;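 note: E7 fragment applied at 1 µg/mL in TBST for 1 h at 4 C; score combines spot fluorescence with its signal to noise ratio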
[12] = modulators of HCV replicon luciferase signal, primary screen, HCV replication inhibitor project, Huh7 cells, luciferase reporter (AID 1109); conditions: 48 h, higher = more signal;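 note: huh7 hepatoma cells harbouring a luciferase neomycin HCV replicon reporter; luciferase luminescence as measure of HCV replicon replication; test concentration not given here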
[13] = biological target: Left-right determination factor 2 (Homo sapiens) (UniProt O00292); test: LEFTY2 binders on small-molecule microarrays, primary screen, biochemical, small-molecule microarray, 635 nm fluorescence scan (AID 1110); conditions: LEFTY2 binding, higher = more signal
[14] = biological target: Calmodulin-1 (Homo sapiens) (UniProt P0DP23); test: CALM1 binders on microarrays, EGTA buffer, profiling panel, biochemical, small-molecule microarray, Cy5-labelled CALM1 (AID 1111); conditions: Cy5-CALM1 binding fluorescence, higher = more signal;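 note: labelled calmodulin applied in Tris saline Tween buffer holding calcium plus EGTA and DTT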
[15] = biological target: Calmodulin-1 (Homo sapiens) (UniProt P0DP23); test: calcium-bound CALM1 binders on microarrays, profiling panel, artefact control for SMM control-protein annotation, biochemical, small-molecule microarray, Cy5-labelled CALM1, plus calcium (AID 1112); conditions: Cy5-CALM1 binding fluorescence, higher = more signal;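 note: score merges spot fluorescence with signal to noise from triplicate slides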
[16] = small-molecule microarray binders of probe aWnt5a, primary screen, biochemical, biotinylated probe, 635/667 nm fluorescence (AID 1113); conditions: higher = more signal;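 note: score merges 667 nm fluorescence intensity with signal-to-noise per printed feature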
[17] = small-molecule microarray binders of probe aShh, primary screen, biochemical, biotinylated probe, 635/667 nm fluorescence (AID 1114); conditions: higher = more signal;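 note: probe is biotin-labelled aShh protein from a stem cell growth factor screen; measures binding of labelled protein to compounds printed on the slide; score merges feature fluorescence at 667 nm with signal-to-noise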
[18] = small-molecule microarray binders of probe aNog, primary screen, biochemical, biotinylated probe, 635/667 nm fluorescence (AID 1115); conditions: higher = more signal;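 note: probe is biotinylated aNog protein used at 0.15 µg/mL for 1 h at 4 C; z-score combines 667 nm fluorescence of each spot with its signal to noise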
[19] = biological target: Torsin-1A-interacting protein 1 (Homo sapiens) (UniProt Q5JTV8); test: LAP1 binders from COS7 cell lysate, primary screen, small-molecule microarray, 635/667 nm fluorescence (AID 1116); conditions: COS7-hLAP1 lysate binding, 635 nm fluorescence, higher = more signal
[20] = biological target: Alpha-bungarotoxin (Bungarus multicinctus) (UniProt P60615); test: alpha-bungarotoxin binders on microarray, profiling panel, artefact control for SMM control protein annotation, biochemical, small-molecule microarray, Alexa647 label, 635/667 nm fluorescence (AID 1117); conditions: alpha-BTX-A647 binding fluorescence, higher = more signal
Chain of Alpha-bungarotoxin (Bungarus multicinctus) (P60615 whole entry, looked up): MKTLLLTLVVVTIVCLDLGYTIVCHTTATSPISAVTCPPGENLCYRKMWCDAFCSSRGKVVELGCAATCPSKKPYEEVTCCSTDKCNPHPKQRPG

Chain of Follistatin-related protein 3 (Homo sapiens) (O95633 whole entry, looked up): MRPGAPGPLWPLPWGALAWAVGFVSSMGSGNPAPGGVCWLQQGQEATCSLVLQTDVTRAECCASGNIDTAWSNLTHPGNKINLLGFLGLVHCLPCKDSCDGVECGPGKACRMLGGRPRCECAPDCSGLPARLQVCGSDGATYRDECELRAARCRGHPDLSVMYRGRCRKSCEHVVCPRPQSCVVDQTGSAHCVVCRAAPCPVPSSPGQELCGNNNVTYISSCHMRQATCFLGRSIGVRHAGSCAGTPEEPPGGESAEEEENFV
Chain of Fibroblast growth factor 10 (Homo sapiens) (O15520 whole entry, looked up): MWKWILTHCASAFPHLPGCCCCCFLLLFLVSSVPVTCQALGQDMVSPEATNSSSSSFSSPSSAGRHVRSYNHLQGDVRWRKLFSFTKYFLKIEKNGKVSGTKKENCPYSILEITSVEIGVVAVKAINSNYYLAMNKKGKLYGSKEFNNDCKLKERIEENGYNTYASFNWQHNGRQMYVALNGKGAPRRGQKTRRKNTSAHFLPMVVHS
Chain of Left-right determination factor 2 (Homo sapiens) (O00292 whole entry, looked up): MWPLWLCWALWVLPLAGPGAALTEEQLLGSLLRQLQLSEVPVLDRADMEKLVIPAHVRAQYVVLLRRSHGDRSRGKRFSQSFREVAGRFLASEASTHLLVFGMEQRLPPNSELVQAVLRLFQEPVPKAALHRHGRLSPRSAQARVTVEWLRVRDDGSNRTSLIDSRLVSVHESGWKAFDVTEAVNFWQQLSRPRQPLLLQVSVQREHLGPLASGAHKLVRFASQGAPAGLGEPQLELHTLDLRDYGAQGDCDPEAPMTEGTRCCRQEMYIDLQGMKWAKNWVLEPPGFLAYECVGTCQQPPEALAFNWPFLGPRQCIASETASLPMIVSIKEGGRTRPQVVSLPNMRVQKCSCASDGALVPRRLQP
Chain of Epidermal growth factor receptor (Homo sapiens) (P00533 whole entry, looked up): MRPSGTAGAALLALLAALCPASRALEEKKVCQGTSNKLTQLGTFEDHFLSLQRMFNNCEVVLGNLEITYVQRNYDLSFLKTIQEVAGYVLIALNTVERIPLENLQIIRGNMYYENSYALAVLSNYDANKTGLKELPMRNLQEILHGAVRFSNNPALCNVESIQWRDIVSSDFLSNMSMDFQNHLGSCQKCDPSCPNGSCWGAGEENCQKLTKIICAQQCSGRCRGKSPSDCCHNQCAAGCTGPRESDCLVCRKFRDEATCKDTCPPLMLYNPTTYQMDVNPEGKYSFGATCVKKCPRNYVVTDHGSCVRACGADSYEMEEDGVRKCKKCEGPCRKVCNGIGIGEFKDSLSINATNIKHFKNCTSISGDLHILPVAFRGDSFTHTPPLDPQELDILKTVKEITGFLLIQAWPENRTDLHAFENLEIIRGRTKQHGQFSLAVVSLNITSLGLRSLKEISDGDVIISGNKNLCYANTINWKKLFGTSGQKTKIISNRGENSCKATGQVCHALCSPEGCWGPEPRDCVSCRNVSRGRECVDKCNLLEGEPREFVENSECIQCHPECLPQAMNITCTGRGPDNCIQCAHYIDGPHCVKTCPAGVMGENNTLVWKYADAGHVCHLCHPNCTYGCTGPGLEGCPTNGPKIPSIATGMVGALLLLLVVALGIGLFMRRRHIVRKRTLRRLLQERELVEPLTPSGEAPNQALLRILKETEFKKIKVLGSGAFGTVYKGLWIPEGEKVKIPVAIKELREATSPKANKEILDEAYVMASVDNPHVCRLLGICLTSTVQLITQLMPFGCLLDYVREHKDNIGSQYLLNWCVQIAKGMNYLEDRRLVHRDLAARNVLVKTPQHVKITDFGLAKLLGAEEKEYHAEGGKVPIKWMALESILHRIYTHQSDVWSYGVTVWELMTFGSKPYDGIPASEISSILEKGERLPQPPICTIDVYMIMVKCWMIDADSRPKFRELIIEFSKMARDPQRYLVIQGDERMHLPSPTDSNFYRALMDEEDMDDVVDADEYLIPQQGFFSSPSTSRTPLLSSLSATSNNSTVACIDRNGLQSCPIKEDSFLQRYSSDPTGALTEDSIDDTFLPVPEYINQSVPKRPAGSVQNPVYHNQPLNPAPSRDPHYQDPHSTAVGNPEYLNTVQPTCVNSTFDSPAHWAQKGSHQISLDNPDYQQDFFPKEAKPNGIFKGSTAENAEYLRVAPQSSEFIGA
Chain of Torsin-1A-interacting protein 1 (Homo sapiens) (Q5JTV8 whole entry, looked up): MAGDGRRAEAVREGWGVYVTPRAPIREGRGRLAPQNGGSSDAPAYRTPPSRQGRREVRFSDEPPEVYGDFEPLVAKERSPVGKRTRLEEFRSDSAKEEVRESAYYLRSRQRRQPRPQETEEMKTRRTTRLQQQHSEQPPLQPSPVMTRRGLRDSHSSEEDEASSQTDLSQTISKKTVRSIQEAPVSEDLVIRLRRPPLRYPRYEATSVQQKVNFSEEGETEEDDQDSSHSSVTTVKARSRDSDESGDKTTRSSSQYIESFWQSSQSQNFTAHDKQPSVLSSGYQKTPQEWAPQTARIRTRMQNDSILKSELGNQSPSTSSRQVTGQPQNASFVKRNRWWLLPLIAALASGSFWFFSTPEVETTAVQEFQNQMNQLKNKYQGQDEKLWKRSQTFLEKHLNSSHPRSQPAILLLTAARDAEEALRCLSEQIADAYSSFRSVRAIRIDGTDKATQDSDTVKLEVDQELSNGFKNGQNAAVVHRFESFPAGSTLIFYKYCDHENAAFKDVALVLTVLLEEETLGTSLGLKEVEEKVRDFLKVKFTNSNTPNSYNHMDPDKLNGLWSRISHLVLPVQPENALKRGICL
Chain of Dickkopf-related protein 1 (Homo sapiens) (O94907 whole entry, looked up): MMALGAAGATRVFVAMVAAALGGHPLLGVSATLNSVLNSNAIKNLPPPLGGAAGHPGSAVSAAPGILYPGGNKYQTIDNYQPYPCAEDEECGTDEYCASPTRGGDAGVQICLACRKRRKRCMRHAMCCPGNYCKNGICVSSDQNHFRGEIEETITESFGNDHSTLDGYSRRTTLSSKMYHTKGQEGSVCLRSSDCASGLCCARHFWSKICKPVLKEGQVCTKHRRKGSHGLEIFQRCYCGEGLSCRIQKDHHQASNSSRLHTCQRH

| SMILES | composite z-score [1] | composite z-score [2] | composite z-score [3] | z-score [4] | composite z-score [5] | composite z-score [6] | composite z-score [7] | composite z-score [8] | composite z-score [9] | composite z-score [10] | composite z-score [11] | z-score [12] | composite z-score [13] | composite z-score [14] | composite z-score [15] | composite z-score [16] | composite z-score [17] | composite z-score [18] | composite z-score [19] | composite z-score [20] |
| --- | --- | --- | --- | --- | --- | --- | --- | --- | --- | --- | --- | --- | --- | --- | --- | --- | --- | --- | --- | --- |
| CC(C)OC(=O)C=C1C[C@@H](c2ccc(C(F)(F)F)cc2)O[C@@H](c2ccc(C(F)(F)F)cc2)O1 | 1.12 | 0.164 | 0.492 | -1.55 (inactive) | 0.158 | 0.485 | -0.765 | 0.0144 | -0.899 | -0.522 | 1.44 | -0.512 | -0.467 | 0.808 | 0.776 | -0.0643 | 0.536 | -0.261 | 2.25 | 1.83 |
| C=C(COC)/C(=C/C[C@H](OC(=O)c1ccncc1)c1ccccc1OCCO)c1cnc2ccccc2c1 | 1.32 | 0.29 | -0.627 | 0.321 (inactive) | 1.45 | 1.32 | 0.788 | 1.48 | 0.864 | 1.54 | 1.4 | -2.29 | 0.76 | -0.158 | -0.857 | -0.0405 | -0.0626 | 0.0481 | 0.0493 | 1.04 |
| CC(C)N1C(=O)c2ccccc2[C@@H](C(=O)NC2CC2)[C@@H]1c1ccc(CO)cc1 | 0.869 | -0.18 | -0.194 | 0.381 (inactive) | -0.114 | 0.621 | -0.0202 | 0.552 | 0.37 | 1.13 | -0.142 | 0.0045 | 0.415 | 1.01 | 0.343 | -0.0236 | -0.282 | -0.288 | 0.997 | 0.654 |
| C[N+](C)(C)CCCCCCNC(=O)[C@H]1C[C@H]2C(=O)N[C@@H](Cc3ccccc3)C(=O)N2[C@H]1c1ccc(O)cc1 | 1.27 | -0.265 | -0.534 | -0.0288 (inactive) | 0.98 | 0.637 | 0.192 | 0.894 | 0.834 | 0.445 | -0.306 | 0.975 | 1.09 | -0.667 | -0.973 | 0.0873 | -0.0146 | -0.175 | 0.302 | 0.966 |
| [N-]=[N+]=Nc1ccccc1C[C@]1(C(N)=O)N=C(c2ccc(OCCCO)cc2)O[C@H]1c1ccccc1N=[N+]=[N-] | 0.902 | 0.504 | 0.676 | -1.82 (inactive) | 0.856 | 0.966 | 0.188 | -0.0523 | -0.442 | 1.25 | 1.38 | -2.55 | -0.0114 | 1.55 | 0.873 | 0.0799 | 0.162 | 1.03 | 0.776 | 0.702 |
